# From PubChem BioAssay AID1347131 (National Center for Advancing Translational Sciences (NCATS), 2019)
# Hit rate of the full screen: of about 410,000 compounds, about 2,000 (0.49%) were called active. Entries that show only a call come without a potency. Roughly 8% stayed inconclusive and do not appear here. The call rests on the fitted dose curve; tested in HEK293 reporter line. Many of the other results were omitted from the sample, so actives are more common in it than they were.
# Assay: qHTS Assay for Foot and Mouth Disease Virus Antivirals: Primary Screen against the MLPCN compound library; further: nearly all actives have a fitted effect of over 55% in size
# Settings: FMDV antiviral cell-based qHTS; series mostly up to 57.9 µM
# Potency means the concentration at half of the fitted maximal effect.
row,SMILES,Potency
1,COc1cccc(N2C(=O)C3C(C2=O)C3(c2ccccc2)c2ccccc2)c1 (stereo not given),14.1 µM (active)
2,CCOC(=O)CNC(=O)CSc1nnc(NC(=O)c2ccc(C)cc2)s1,12.6 µM (active)
3,Cc1cccc(C(=O)O)c1NC(=O)c1ccc(F)cc1,inactive
4,CCN(C(=O)COC(=O)/C=C/c1cccc(Br)c1)C1CCS(=O)(=O)C1 (stereo not given),inactive
5,COc1cc(NC(=O)Cc2ccc(S(=O)(=O)N3CCOCC3)s2)c(OC)cc1Cl,inactive
6,Cc1cccc(C(=O)O/N=C(\N)Cc2cccc3ccccc23)c1,inactive
7,O=C(NCCCCc1ccccc1)NC[C@@H]1CC[C@@H](Cc2ccc(-c3ccccc3)cc2)O1,inactive
8,CCC(=O)N(Cc1ccc2c(c1)OCO2)Cc1cc2cc(OC)ccc2[nH]c1=O,inactive
9,Cc1nn2c(-c3cccc(NC(=O)CSc4nc5ccccc5o4)c3)nnc2c2ccccc12,inactive
10,COC(=O)c1[nH]c2ccc(C)cc2c1NC(=O)CN1CCN(c2ccccc2)CC1,inactive
11,COc1ccc(NS(=O)(=O)c2cc(NC(=O)c3ccc(=O)[nH]c3)ccc2N2CCOCC2)cc1,inactive
12,Cc1ccc(-c2nnc(-c3ccccc3)c(N3CCOCC3)n2)cc1,inactive
13,Brc1ccc(OCc2ccccc2)c(CNCc2ccncc2)c1,20 µM (active)
14,O=C1c2ccccc2C(=O)C1c1ccnc2ccccc12,14.1 µM (active)
15,Cc1ccc(S(=O)(=O)C2(S(=O)(=O)c3ccc(C)cc3)CC2)cc1,inactive
16,Cc1cc[n+](CC(=O)c2ccc(NC(=O)c3ccccc3)cc2)c2ccccc12,inactive
17,c1ccc(-c2nnc(-c3ccccn3)s2)nc1,14.1 µM (active)
18,O=C(/C=C/Nc1ccc(F)cc1F)c1ccco1,10 µM (active)
19,COc1cc(NC(=O)Nc2cccc(Cl)c2)c(C(=O)O)cc1OC,inactive
20,Cc1cc(C)cc(NC(=O)c2ccc(N3C(=O)C4CCCCC4C3=O)cc2)c1 (stereo not given),inactive
21,Cc1nc(NC(=O)/C=C/c2ccc(C(C)(C)C)cc2)sc1C(=O)N(C)C,inactive
22,CCOC(=O)c1cn[nH]c1NC(=S)Nc1ccc(OC)cc1,17.8 µM (active)
23,N=c1oc2ccccc2cc1C(=O)Nc1ccccc1,11.2 µM (active)
24,Cc1ccc(S(=O)(=O)c2c(C)nn(C(C)(C)C)c2OC(=O)C(C)(C)C)cc1,inactive
25,CN(C)S(=O)(=O)c1ccc(C(=O)N2CCC(c3nc4ccccc4o3)CC2)cc1,inactive
26,CN1CCN(c2ncnc3c2[nH]c2ccc(F)cc23)CC1,inactive
27,Cc1ccc(NC(=S)Nc2ccc3[nH]c(=O)[nH]c3c2)cc1,inactive

row,SMILES,Potency
1,Cc1occc1C(=O)NNC(=S)Nc1ccccc1,inactive
2,CNc1nc(-c2ccc3c(c2)CCN3S(=O)(=O)c2ccccc2)c(C)s1,inactive
3,COc1ccc(-c2nc(NC(=O)c3[nH]c(C)c(C(C)=O)c3C)sc2C)cc1,28.2 µM (active)
4,Clc1ccc(-c2cn3cc(Br)ccc3n2)cc1Cl,14.1 µM (active)
5,O=C(Nc1ccccc1)/C(=C/c1ccccc1)c1ccccc1,inactive
6,O=C(COc1ccc(F)cc1)Nc1ccc2nc(SCC(=O)N3CCOCC3)sc2c1,25.1 µM (active)
7,CN(c1ccccc1)S(=O)(=O)c1ccc(Cl)c(C(=O)Nc2nc3ccccc3[nH]2)c1,inactive
8,CCN(CCCNC(=O)CC(C(=O)N1CCc2ccccc21)n1ccnc1)c1cccc(C)c1 (stereo not given),inactive
9,CCCCn1nc2cc(C(=O)NCC34CC5CC(CC(C5)C3)C4)ccc2c1OC,inactive
10,COc1ccc(NC(=O)c2c(NC(=O)c3ccc(Br)cc3)sc3c2CCCC3)cc1,inactive
11,Cc1ccc2c(c1)Cc1nc3ccccc3nc1-2,14.1 µM (active)
12,COc1ccc(NC(=O)c2[nH]c(C)c(C(C)=O)c2C)cc1,inactive
13,CC1CC(C)CN(S(=O)(=O)c2ccc(C(=O)Nc3sccc3C(N)=O)cc2)C1 (stereo not given),8.91 µM (active)
14,Cc1ccc2nc(-c3ccc(NC(=O)COC(=O)c4ccco4)cc3)sc2c1,12.6 µM (active)
15,CCN(CC)CCN(C(=O)c1ccc2c(c1)CCCC2)c1nc2ccc(C)cc2s1,inactive
16,O=C(CCS(=O)(=O)c1ccccc1)Nc1ccccc1-c1nc2ccccc2s1,inactive
17,Cc1ccc(NC(=O)CN2C(=O)NC3(CCCCC3C)C2=O)cc1S(=O)(=O)N1CCCCC1 (stereo not given),inactive
18,OCCCCCNc1ncnc2ccccc12,inactive
19,Cc1ccc(C(=O)N(CC(=O)Nc2sc(C)c(C)c2C(N)=O)C2CCCC2)cc1,inactive
20,O=c1nc(N/N=C/C=C/c2ccccc2)cn[nH]1,14.1 µM (active)
21,Cc1cccc(C)c1-n1nnnc1C(c1ccnc2ccccc12)N(CCN(C)C)Cc1ccccc1 (stereo not given),inactive
22,COc1ccc(C(C)(O)c2nc(-c3ccc(S(C)(=O)=O)cc3)cs2)cc1 (stereo not given),inactive
23,COc1cccc(-n2c(=O)c3c(C)c(C(=O)N(C)C)sc3n(Cc3ccc(F)cc3Cl)c2=O)c1,inactive
24,Cc1ccc(CC2CC(=O)N(Cc3ccco3)C2=O)cc1 (stereo not given),inactive
25,CC(=O)c1ccc(N2CCN(C(=O)CCCCn3c(=O)[nH]c4ccsc4c3=O)CC2)cc1,inactive
26,Cc1ccc(C(=O)N2CCN(c3nc4ccccc4n3C)CC2)cc1,inactive
27,CCN(CC)S(=O)(=O)c1ccc(C)c(NC(=O)CSc2nc3ccc(C)cc3[nH]2)c1,inactive

row,SMILES,Potency
1,NC(=O)c1cccn(Cc2ccc(C(F)(F)F)cc2)c1=O,inactive
2,CCN(CC)CCNC(=O)c1nn(-c2ccc(Cl)cc2)c2c1CCc1cc(OC)ccc1-2,inactive
3,COc1ccc2c(CC(=O)Nc3ccccc3N3CCOCC3)coc2c1,inactive
4,CCOC(=O)c1cc(-c2ccccc2)n(CCC(=O)N2CCN(c3ccccc3OC)CC2)c1C,inactive
5,c1ccc(C(=NNc2nc3ccccc3s2)c2ccccn2)cc1,inactive
6,N#C/C(=C\c1ccc(N2CCOCC2)o1)c1nc2ccccc2[nH]1,10 µM (active)
7,Cc1ccc(C)c(Nc2cc(C)nc3ccccc23)c1,inactive
8,O=C(CN1CCN(S(=O)(=O)c2cc(C(F)(F)F)ccc2Cl)CC1)N1CCc2ccccc2C1,inactive
9,CCOc1ccc(CCNC(=O)COC(=O)COc2cc(C)cc(C)c2)cc1OCC,inactive
10,O=C(O)c1ccccc1-c1nc2ccccc2n1-c1ccccc1,inactive
11,CCOc1cccc2cc(C(=O)NC(C)c3ccccc3)c(=N)oc12 (stereo not given),inactive
12,CCc1ccc(OCc2ccc(C(=O)O)o2)cc1,10 µM (active)
13,C=CC(COCc1ccccc1)N([C@@H](Cc1ccccc1)C(=O)OC)S(=O)(=O)c1ccccc1Br (stereo not given in full),inactive
14,NC(=O)COc1ccccc1/C=C1/SC(=O)N(CC(=O)N2CCc3ccccc3C2)C1=O,inactive
15,COc1ccccc1OCC(=O)Nc1cc(S(=O)(=O)N2CCCCC2)ccc1N1CCCCC1,inactive
16,COc1cccc(/C=N/NC(N)=S)c1OCc1cccc(Cl)c1,22.4 µM (active)
17,COC(=O)c1[nH]c2cc(OC)ccc2c1NC(=O)CN1CCN(c2cccc(C)c2)C(C)C1 (stereo not given),inactive
18,O=C(/C=C/c1cccs1)N1CCC2(CC1)Oc1ccc(Cl)cc1C(=O)C21CC(c2cccnc2)=NO1 (stereo not given),inactive
19,O=S(=O)(c1ccc(Cl)cc1)N1CCc2ccccc21,inactive
20,CSc1nc(Nc2ccc(C)cc2C)cc(-c2ccccc2)n1,inactive
21,COc1ccc(N2CCN(C(=O)Cn3cnc4c(cnn4-c4ccc(C)cc4)c3=O)CC2)cc1,inactive
22,COC(=O)c1ccc2nc(-c3ccc(C#N)cc3)c(Cc3ccsc3)n2c1,inactive
23,CCn1c(=S)sc2c(=O)n(CC(=O)Nc3cccc(Cl)c3)c(C)nc21,inactive
24,Nc1cccc2c1C(=O)N(CCOc1ccccc1F)C2=O,15.8 µM (active)
25,COc1ccc(OCC(=O)Nc2nccs2)cc1,15.8 µM (active)
26,Cc1ccc(-n2ncc3c(NC4CCCC4)ncnc32)cc1,12.6 µM (active)
27,Cc1cccc(NC(=O)/C(C#N)=C\c2ccc(C(=O)O)cc2)c1,inactive

row,SMILES,Potency
1,COc1ccc(-c2noc(CCCC(=O)NC3CCCC3)n2)cc1,inactive
2,CCn1c(SCC(=O)N/N=C/c2c[nH]c3ccccc23)nnc1-c1ccc(Cl)cc1,inactive
3,COc1ccc(NC(=O)c2cc3ccccc3o/c2=N\NS(=O)(=O)c2ccc(C)cc2)cc1,inactive
4,CCOC(=O)Cn1nc(C)c(NC(=O)COc2ccc(OC)cc2)c1C,inactive
5,COc1cc(C(=O)Nc2ccccc2C(=O)Nc2ccccn2)cc(OC)c1OC,inactive
6,COc1ccc2c(c1)C1(C)CC(C)(C)N2C(=O)N1c1ccccc1 (stereo not given),inactive
7,COc1ccccc1CC1(C)C(=O)Nc2ccc(OC(F)(F)F)cc21 (stereo not given),inactive
8,Cc1oc(-c2cccs2)nc1CSCC(=O)N1CCC2(CC1)OCCO2,inactive
9,O=C(/C=C\Nc1ccc2c(c1)OCO2)c1ccc2c(c1)OCO2,17.8 µM (active)
10,Cc1cc(OCc2nc(-c3ccncc3)no2)cc(C)c1Cl,inactive
11,CN(CC(=O)NCc1ccccc1)CC(=O)Nc1ccc(Cl)c(C(F)(F)F)c1,inactive
12,COc1ccc2[nH]cc(CCNc3ccnc(-c4cccnc4)n3)c2c1,inactive
13,CCN1CCN(C(=O)C2CCN(c3nnc(C)c4c(C)n(-c5ccc(C)cc5)nc34)CC2)CC1,inactive
14,c1ccc(Sc2cccc3ccccc23)c(CNC2=NCCN2)c1,inactive
15,COc1ccc(-c2noc(C3CC(=O)N(c4cc(C)cc(C)c4)C3)n2)cc1 (stereo not given),inactive
16,COc1ccc2nc(C)cc(SCC(=O)N/N=C/c3c(OC)ccc4ccccc34)c2c1,inactive
17,Cc1cc(=S)nc(-c2ccccn2)[nH]1,inactive
18,COc1cc(/C=C2\SC(=S)N(CC(=O)NC(C)(C)C)C2=O)cc(OC)c1OC,inactive
19,C=CCn1c(SCC(=O)Nc2cccnc2Cl)nnc1-c1ccccc1F,inactive
20,CCOc1ccc(CN(C)C(=O)c2cc(S(=O)(=O)N3CCCC3)ccc2C)cc1,inactive
21,COC(OC)C12c3ccccc3C(c3ccccc31)C1C(=O)N(c3cccnc3)C(=O)C12 (stereo not given),inactive
22,CCOc1ccc(C(=O)N(Cc2cc(OC)c(OC)c(OC)c2)c2ccccn2)cc1,inactive
23,COc1ccc(CCNC(=S)N2CCC(C(=O)c3ccc(F)cc3)CC2)cc1OC,inactive
24,CN(C)/C=C/C(=O)c1cccc(Oc2ncccn2)c1,inactive
